Compounds with a hit are over-represented: about 7.5% of the library has one in this group of screens.
FLuc modulator – qHTS profiling assay for firefly luciferase inhibitor/activator using purifed enzyme and Km concentrations of substrates (counterscreen for miR-21 project) | Luciferin 4-monooxygenase (Photinus pyralis), P08659 | purified FLuc, Km substrates, luminescence inhibition | Potency, µM (doses to about 57.5 µM), most hits filed as inhibitors | actives 6.9% (n = 360,000) | AID 588342, 2011; note: nearly all actives have a fitted effect of over 55% in size
Target sequence (P08659 whole entry, looked up): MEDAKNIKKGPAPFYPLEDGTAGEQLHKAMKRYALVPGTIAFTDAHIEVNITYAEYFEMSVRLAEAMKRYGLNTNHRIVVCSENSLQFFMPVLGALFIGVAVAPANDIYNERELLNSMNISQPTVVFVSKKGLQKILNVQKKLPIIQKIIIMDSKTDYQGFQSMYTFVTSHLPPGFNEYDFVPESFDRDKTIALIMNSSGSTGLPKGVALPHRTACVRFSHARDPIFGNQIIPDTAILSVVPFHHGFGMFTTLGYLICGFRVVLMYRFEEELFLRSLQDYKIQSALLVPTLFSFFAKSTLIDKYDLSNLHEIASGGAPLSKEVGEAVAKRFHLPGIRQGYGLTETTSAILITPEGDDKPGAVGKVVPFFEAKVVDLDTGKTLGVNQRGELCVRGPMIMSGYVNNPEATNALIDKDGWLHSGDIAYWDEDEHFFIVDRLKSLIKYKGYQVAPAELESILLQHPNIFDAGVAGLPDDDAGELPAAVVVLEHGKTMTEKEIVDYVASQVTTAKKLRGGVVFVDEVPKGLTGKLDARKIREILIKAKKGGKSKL
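Purified P. pyralis luciferase, 10 nM final, with Km-level 10 uM D-luciferin and 10 uM ATP in 50 mM Tris acetate pH 7.5, 10 mM Mg acetate, 0.01% Tween-20, 0.05% BSA; 6-point qHTS titration about 60 µM downward; luminescence read.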
NPC1 prom act – qHTS Assay for NPC1 Promoter Activators. Huh7 NPC1 promoter luciferase reporter, 24 h. Potency, µM (top dose mostly 9.22 µM), most hits filed as activators. actives 2.4% (n = 320,000). AID 485313, 2010; note: nearly all actives have a fitted effect of over 60% in size
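Stable NPC1-promoter luciferase Huh7 line; cpd (DMSO) 24 h, 37 °C, 5% CO2; Amplite luciferase reagent 10 min RT; luminescence readout. qHTS format.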
Rab9 prom act – qHTS Assay for Rab9 Promoter Activators; Huh7 Rab9 promoter-luciferase reporter, luminescence, 24 h; Potency, µM (doses to about 9.22 µM), actives largely listed as activators; actives 2.8% (n = 320,000); note: nearly all actives have a fitted effect of over 60% in size
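Luminescence from Amplite-detected luciferase (10 minutes, ambient) reports Rab9 promoter activation. Before that, stable Rab9-luciferase Huh7 cells (1500/well, reduced-serum OP-MEM I plus 10% FBS) were exposed to compound for 24 hours at 37C.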
ELG1 genotoxic – qHTS screen for small molecules that induce genotoxicity in human embryonic kidney (HEK293T) cells expressing luciferase-tagged ELG1; HEK293T ELG1-luciferase reporter, luminescence, 16 h; Potency, µM (series often up to 46 µM), most hits filed as activators; actives 1.3% (n = 330,000); note: nearly all actives have a fitted effect of over 60% in size
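HEK293T cells expressing luciferase-tagged ELG1 were treated with compound or DMSO for 16 hr at 37°C. Luciferase activity was then read after 30 min with ONE-Glo at room temperature; rising signal flags genetic stress.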
SMN2 splice enh – qHTS Assay for Enhancers of SMN2 Splice Variant Expression; actives 2.8% (n = 210,000); AID 1458, 2008; HEK293 SMN2-luciferase splicing reporter, luminescence, 30-36 h; Potency, µM (top dose mostly 46.1 µM), most hits filed as activators; note: nearly all actives have a fitted effect of over 55% in size
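HEK293 cells carry an SMN2 minigene-luciferase reporter in which exon 7 inclusion puts luciferase in frame. Cells were seeded at 2000 cells/well, attached for 10-12 hours, then exposed to compounds for 30-36 hours at 37C before ONE-Glo luminescence.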
Of the large screens only hits and unclear results are named; the others gave an inactive call. Calls come from the whole dose curve; as a rule, active = well fitted curve in the direction sought with a large enough effect; inconclusive = small, poorly fitted or top-dose-only effect, or another doubt; inactive = no such curve, though single readings can be large; an effect the other way counts as inactive or inconclusive.

FC(F)Sc1ccc(NC(=S)NCC2CCCCC2)cc1	FLuc modulator 23.9µM, ELG1 genotoxic inconclusive
Cc1sc(NC(=O)CCCC(=O)O)c(C(N)=O)c1-c1ccccc1	FLuc modulator 0.757µM, ELG1 genotoxic inconclusive
Cc1ccc(/C=C/C(=O)Nn2cnnc2)cc1	FLuc modulator 5.36µM
COc1cc(C2CC(=O)c3c([nH]c(C(=O)OCc4ccc(C)cc4)c3C)C2)cc(OC)c1OC (configuration not stated)	none (no result: NPC1 prom act, Rab9 prom act, ELG1 genotoxic)
O=C(CC1C(=O)NCCN1CC1CCCCC1)NCc1ccc(F)cc1F (configuration not stated)	FLuc modulator inconclusive, NPC1 prom act 2.8µM, Rab9 prom act 2.8µM, ELG1 genotoxic inconclusive (no result: SMN2 splice enh)
COCCN(C(=O)CCC(=O)Nc1ccccn1)C(C(=O)NC(C)(C)C)c1ccc(OC)cc1 (configuration not stated)	none (no result: SMN2 splice enh)
Cc1occc1C(=O)Nc1cccc(C(=O)NCc2ccccc2)c1	none
O=C1CN(C(=O)c2ccccc2F)C(c2ccc(F)cc2)c2cc(Br)ccc2N1 (configuration not stated)	none (no result: SMN2 splice enh)
O=C(O)c1nc2ccccc2nc1C(=O)O	FLuc modulator 21.3µM, ELG1 genotoxic inconclusive, SMN2 splice enh inconclusive
CC(CCOS(N)(=O)=O)c1ccccc1 (configuration not stated)	none (no result: SMN2 splice enh)
Cn1c(O)c(N=NC(=O)c2ccccc2O)c2ccccc21	FLuc modulator 3µM, NPC1 prom act 3.5µM, Rab9 prom act inconclusive, ELG1 genotoxic 7.3µM (no result: SMN2 splice enh)
CSCCC(NS(=O)(=O)c1ccc2c(c1)c(=O)n(C)c(=O)n2C)C(=O)NC1CCN(Cc2ccccc2)CC1 (configuration not stated)	none (no result: SMN2 splice enh)
Cc1[nH][nH]c(=O)c1N=Nc1ccccc1Cl	FLuc modulator 15µM (no result: SMN2 splice enh)
O=S1(=O)c2ccccc2OC(COCc2ccccc2)CN1Cc1ccccc1 (configuration not stated)	none (no result: FLuc modulator, NPC1 prom act, Rab9 prom act, SMN2 splice enh)
O=[N+]([O-])c1cc(C2Nc3cccc4cccc(c34)N2)ccc1Cl	NPC1 prom act inconclusive
COc1ccc(OC)c(CNc2ccc3c(c2)nc(C)n3C)c1	none (no result: SMN2 splice enh)
O=C(Nc1cccnc1)c1ccc2ccccc2c1O	FLuc modulator 2.1µM, NPC1 prom act 2.5µM, Rab9 prom act 2µM, ELG1 genotoxic inconclusive (no result: SMN2 splice enh)
CCC(C)C(=O)N1CCc2cc(-c3csc(N)n3)ccc21 (configuration not stated)	FLuc modulator 5.36µM, NPC1 prom act 2.51µM, Rab9 prom act 1.41µM, ELG1 genotoxic 5.8µM, SMN2 splice enh 11.2µM
CCc1ccc(OCC(=O)N(Cc2cccs2)C2CCS(=O)(=O)C2)cc1 (configuration not stated)	none (no result: SMN2 splice enh)
COc1ccc(C(=O)c2coc3ccc(O)cc23)cc1	FLuc modulator 1.5µM, NPC1 prom act inconclusive, ELG1 genotoxic inconclusive, SMN2 splice enh inconclusive
Cc1cc(C)nc(SC2=CS(=O)(=O)c3ccccc32)n1	SMN2 splice enh inconclusive
O=C(Nc1ccn(Cc2ccccc2F)n1)c1ccc(COc2cccc(Br)c2)cc1	FLuc modulator 6.7µM, NPC1 prom act 1.6µM, Rab9 prom act 1.8µM, ELG1 genotoxic inconclusive, SMN2 splice enh inconclusive
COc1ccc(NC(=S)N2CCC(NC(=O)c3ccc(OC)cc3)CC2)cc1	none (no result: SMN2 splice enh)
C/C(CC(=O)NC1CCCC1)=N\NC(=O)Cc1csc(N)n1	none
Nc1nnc(SCc2cn3cc(Cl)ccc3n2)s1	FLuc modulator inconclusive, NPC1 prom act inconclusive, Rab9 prom act 3.98µM, ELG1 genotoxic inconclusive, SMN2 splice enh inconclusive
Cn1c2ccccc2c2cc(/C=N/NC(=O)c3cc(O)ccc3O)ccc21	FLuc modulator inconclusive (no result: SMN2 splice enh)
Cn1c(C(=O)NCCc2ccccc2)cc2sc(Cl)cc21	FLuc modulator 1.2µM, SMN2 splice enh 2.82µM (no result: NPC1 prom act, Rab9 prom act, ELG1 genotoxic)
O=C(CSc1nnc2[nH]c(=O)cc(-c3ccccc3)n12)Nc1ccc(OC(F)(F)F)cc1	FLuc modulator 2.39µM (no result: NPC1 prom act, Rab9 prom act, ELG1 genotoxic, SMN2 splice enh)
COc1ccccc1N=Nc1ccc(O)c2ncccc12	FLuc modulator 6.75µM, ELG1 genotoxic inconclusive (no result: SMN2 splice enh)
Cc1cccc(NC(=O)Nc2ccc(C#N)cc2)n1	SMN2 splice enh 11.2µM
O=C(Nn1cnnc1)c1cccc(S(=O)(=O)N2CCOCC2)c1	none
Cc1nc(N)sc1C(=O)Nc1ccccc1	FLuc modulator inconclusive, NPC1 prom act inconclusive, Rab9 prom act inconclusive, ELG1 genotoxic inconclusive
